Compounds with a hit are over-represented: about 13% of the library has one in this group of screens.
UCHL1 block: blocks human UCHL1 ubiquitin-rhodamine cleavage | P09936 | purified UCHL1, Ub-rhodamine cleavage fluorescence | inhibition, % at 20 µM | hit rate 0.2% among 47,000 | AID 1645859
USP10 inh: human USP10 deubiquitinase inhibition | Q14694 | purified USP10, Ub-rhodamine fluorescence, 60 min | inhibition, % at 20 µM | hit rate 1.1% among 47,000 | AID 1645856
Target sequence (Q14694 whole entry, looked up): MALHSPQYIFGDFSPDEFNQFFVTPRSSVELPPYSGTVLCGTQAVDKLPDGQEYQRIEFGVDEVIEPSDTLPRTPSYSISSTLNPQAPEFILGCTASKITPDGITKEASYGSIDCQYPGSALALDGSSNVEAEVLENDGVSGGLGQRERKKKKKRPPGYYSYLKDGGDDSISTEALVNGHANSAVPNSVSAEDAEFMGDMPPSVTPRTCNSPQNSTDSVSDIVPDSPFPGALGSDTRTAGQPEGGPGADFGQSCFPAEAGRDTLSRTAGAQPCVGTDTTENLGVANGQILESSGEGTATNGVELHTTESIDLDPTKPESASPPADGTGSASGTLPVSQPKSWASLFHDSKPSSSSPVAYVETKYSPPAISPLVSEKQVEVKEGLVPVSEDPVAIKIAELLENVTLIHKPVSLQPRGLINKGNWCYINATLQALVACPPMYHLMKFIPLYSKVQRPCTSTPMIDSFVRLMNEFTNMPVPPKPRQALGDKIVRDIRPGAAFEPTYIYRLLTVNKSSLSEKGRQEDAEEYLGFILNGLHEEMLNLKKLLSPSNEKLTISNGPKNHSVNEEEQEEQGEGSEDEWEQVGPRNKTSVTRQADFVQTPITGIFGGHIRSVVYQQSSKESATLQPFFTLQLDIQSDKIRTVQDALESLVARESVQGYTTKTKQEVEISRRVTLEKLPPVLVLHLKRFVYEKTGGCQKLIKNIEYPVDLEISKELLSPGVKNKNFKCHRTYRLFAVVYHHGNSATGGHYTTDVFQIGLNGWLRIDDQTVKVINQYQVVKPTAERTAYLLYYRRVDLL
USP30 inh: blocks human USP30 ubiquitin-rhodamine cleavage; hit rate 5.3% among 47,000; purified USP30, Ub-rhodamine cleavage fluorescence; inhibition, % at 25 µM
USP17 block: inhibitors of human USP17 deubiquitinase. A8MUK1. purified USP17, Ub-rhodamine cleavage fluorescence, 3 h. inhibition, % at 50 µM. hit rate 6.5% among 47,000
USP7 block: blocks human USP7 ubiquitin-rhodamine cleavage; Q93009; inhibition, % at 20 µM; hit rate 0.3% among 47,000; purified USP7, Ub-rhodamine cleavage fluorescence
USP8 block: blocks human USP8 ubiquitin-rhodamine cleavage | P40818 | purified USP8, Ub-rhodamine cleavage fluorescence, 30 min | inhibition, % at 20 µM | hit rate 4.2% among 47,000
* hit, by the source's call; / = no result given. No stated cut-off is given here; in the data, active means inhibition above about 30%; inactive means the rest.

SMILES	UCHL1 block	USP10 inh	USP30 inh	USP17 block	USP7 block	USP8 block
COc1c2n(c3ccccc13)[C@@]1(O)C(=O)N(C)C(=O)[C@@]1(O)c1c-2n(C)c2ccc(Cl)cc12	9.2	24.9	-63.5	59.3*	16.6	-16.9
N#Cc1ccc(NC(=O)N2CCC(c3nc4c(nnn4Cc4ccc(F)cc4)c(=O)[nH]3)CC2)cc1	2.8	10.6	30.4*	30.3*	-8.8	-0.6
Cc1ccc(C(=O)c2cn(CC(=O)Nc3ccccc3)c3ccc(C)cc3c2=O)cc1	8.2	35.6*	13.9	53.0*	18.6	61.9*
COc1ccc(CNC(=O)CCc2ccc3nc(NC(=O)C(C)C)sc3c2)cc1	3.0	5.4	32.9*	10.5	0.1	-28.1
Cn1c(=O)c2c(nc(SCc3nnc(-c4ccccc4)o3)n2Cc2ccc(F)cc2)n(C)c1=O	8.0	1.3	62.7*	59.1*	-3.7	-37.3
O=C(O)c1ccccc1C(=O)N1CCN(c2ccc(C(F)(F)F)cn2)CC1	0.0	-0.1	31.9*	19.0	1.3	15.0
O=C(Nc1ccc(C(=O)N2CCCC2)cc1)c1cc(Cl)ccc1-n1cnnn1	1.8	-0.4	14.6	27.3	0.0	21.5
O=[N+]([O-])c1ccc(Cc2nnc(-c3ccccc3Cl)o2)cc1	4.0	3.6	0.7	34.6*	-3.4	-7.5
Cc1nc2ccc(NC(=O)Nc3ccccc3F)cc2s1	-4.2	-5.2	-37.0	-12.1	-0.5	-8.5
O=C(CNc1ncnc2sc(-c3ccccc3)cc12)Nc1ccc(F)c(F)c1	-4.7	1.8	-208.4	-25.1	-3.7	-16.0
COCCn1ccc2ccn(Cc3nc(-c4cccnc4)no3)c(=O)c21	4.7	-4.3	-169.7	26.2	8.8	55.6*
COc1ccc(C)cc1NC(=O)C(Sc1nnc(C2CC2)n1Cc1ccccc1)c1ccccc1 (configuration not stated)	7.1	3.6	36.9*	21.7	3.5	25.2
CCOC(=O)C1(Cc2cc(-c3ccccc3)no2)CCN(Cc2ccc(O)cc2)CC1	3.8	1.0	-20.8	-23.8	-2.1	1.2
Cc1sc2nc(-c3cccnc3)nc(NCCCN3CCOCC3)c2c1C	3.5	-4.9	20.5	33.1*	-11.5	-30.4
Cc1nc(C2CCCN2C(=O)c2cnn3cccnc23)cc(N(C)C)n1 (configuration not stated)	-1.3	-1.6	6.9	-0.9	1.8	2.6
CC(C)CCn1cnc2c1c(=O)n(CC(=O)NC1CC1)c(=O)n2Cc1ccccc1	2.9	0.1	-16.6	13.2	-2.6	12.1
COc1ccc(NC(=O)CCNS(=O)(=O)c2ccc3c(c2)CCC(=O)N3)cc1OC	-3.3	0.1	13.3	0.0	-0.9	-1.1
Cn1c(N2CCCCCC2)nc2c1c(=O)n(Cc1ccccc1Cl)c(=O)n2C	-1.6	0.5	-5.0	-9.3	0.1	-20.1
Cn1c(=O)n(Cc2ccccc2F)c(=O)c2c1nc1n2CCCN1Cc1ccccc1	5.5	6.7	40.1*	7.0	-6.3	-11.6
COc1ccc(C(C)NC(=O)c2cc(NC(C)=O)cc3nc(C)ccc23)cc1 (configuration not stated)	10.7	-5.6	-73.4	17.4	-10.1	58.2*
Cc1ccc2[nH]cc(S(=O)(=O)c3ccc(C)c(F)c3)c(=O)c2c1	3.7	8.4	-33.9	60.4*	19.9	17.5
Cc1nc2nc(-n3c(C)ccc3C)nn2c(C)c1C/C=C/c1ccccc1	-3.0	-4.0	-91.1	-12.0	-17.5	-22.4
Cc1cc(NC(=O)c2ccccn2)nn1Cc1ccccc1	0.7	1.4	3.4	1.7	0.0	-8.5
O=C(NCCc1ccccc1)c1nnn(Cc2cccc(Cl)c2)c1-n1cccc1	3.4	0.0	-40.7	15.3	6.3	8.0
CN1[C@@H](CCC(=O)N2CCN(c3ccccn3)CC2)CNC(=O)[C@@H]2[C@H]1CCN2C1CCOCC1	11.5	-2.2	43.7*	-32.6	-13.4	68.7*
SMILES	UCHL1 block	USP10 inh	USP30 inh	USP17 block	USP7 block	USP8 block
COc1ccc(-c2cc(C(F)F)n3ncc(C(=O)NC(C)c4ccc(C(C)C)cc4)c3n2)cc1 (configuration not stated)	3.8	0.5	26.3	11.7	9.8	24.4
COc1cc(C(=O)NC(Cc2ccccc2)c2nc3ccccc3[nH]2)cc(OC)c1OC (configuration not stated)	8.5	25.5	66.4*	3.3	10.6	10.3
COc1ccccc1Cc1nnc(C2(c3ccccc3Cl)CCOCC2)o1	3.0	0.4	12.8	0.2	-1.7	8.5
COCCNC(=O)c1ccc(-c2ccc(N3CCCCC3)nc2)cc1	3.5	8.5	31.2*	68.0*	-18.5	3.7
N#Cc1ccc(OCC(=O)NC(Cc2ccccc2)c2nc3ccccc3[nH]2)cc1 (configuration not stated)	2.6	-2.1	9.5	11.6	5.8	35.8*
Cc1ccc(NC(=O)c2cc(-c3ccccn3)nc3c(Cl)cccc23)nc1	-6.5	-4.0	-20.0	18.2	24.4	63.2*
Cc1cccc(NC(=O)Cn2c(=O)n(Cc3ccncc3)c(=O)c3ncccc32)c1	-3.6	-3.0	-9.0	-0.6	-1.5	-9.7
COc1ccc(C)cc1S(=O)(=O)N1C[C@@H](c2ccccc2)[C@H](c2ccn[nH]2)C1	0.9	1.5	0.0	5.2	1.7	7.3
Cc1ccc2c(c1)c(=O)c(C(=O)c1ccccc1)cn2CC(=O)Nc1ccc2c(c1)OCCO2	3.9	26.0	-5.4	62.1*	16.8	29.9
COc1ccc(-c2cc(C(=O)Nc3ccnn3Cc3ccccc3)no2)cc1	0.0	22.9	32.0*	36.5*	3.3	0.1
COCC1CN(C(=O)c2ccncc2)Cc2c1cnn2CC1CC1 (configuration not stated)	-3.0	0.2	-11.8	-38.2	0.2	-257.1
C=C1C(=O)OC(CCCCC)C1C(=O)O (configuration not stated)	4.1	7.2	8.0	-35.8	-20.9	6.5
COc1ccc(C(=O)Nc2ccc3c(N4CCOCC4)ncnc3c2)cc1	0.1	-1.1	-19.1	-12.4	-1.2	7.8
CC(C)c1ccc(NC(=O)C2C3C=CC4(O3)C2C(=O)N(C2CC2)C4C(=O)NC2CCCCC2)cc1 (configuration not stated)	1.3	-0.3	4.5	/	6.6	5.5
COc1ccc(Cl)cc1NC(=O)Cn1c(=O)n(CCCC(=O)NCc2ccc(C)cc2)c(=O)c2sccc21	3.7	69.4*	19.7	20.0	18.4	67.6*
O=C(NCc1ccc(F)cc1)c1cc(OCc2ccccc2)nc2ccccc12	1.7	2.3	31.3*	15.7	4.6	-64.3
COCCCNc1ncnc2sc(C(=O)O)c(C)c12	-4.6	-4.5	-116.3	-24.8	-0.9	-4.1
COc1ccc2[nH]c3c(N4CCN(c5ccccc5F)CC4)ncnc3c2c1	0.0	-0.5	10.2	41.4*	-1.0	16.5
COc1ccc(NS(=O)(=O)c2cc(OC)ccc2NC(=O)c2cc3c(s2)CCC3)cc1	0.1	-3.0	-16.7	30.9*	6.1	-0.6
CCOC(=O)N1CCC(NC(=O)c2cnn3c(-c4ccccc4)ccnc23)CC1	-2.8	-4.7	39.6*	32.0*	0.1	-4.8

Screening results: PubChem, Buhrlage Lab, Dana-Farber Cancer Institute and Novartis Institutes for BioMedical Research (Cambridge, Mass)
